The first assay has as its target T1, EHF (Homo sapiens, UniProt Q9NZC4 1-300).
T1 sequence: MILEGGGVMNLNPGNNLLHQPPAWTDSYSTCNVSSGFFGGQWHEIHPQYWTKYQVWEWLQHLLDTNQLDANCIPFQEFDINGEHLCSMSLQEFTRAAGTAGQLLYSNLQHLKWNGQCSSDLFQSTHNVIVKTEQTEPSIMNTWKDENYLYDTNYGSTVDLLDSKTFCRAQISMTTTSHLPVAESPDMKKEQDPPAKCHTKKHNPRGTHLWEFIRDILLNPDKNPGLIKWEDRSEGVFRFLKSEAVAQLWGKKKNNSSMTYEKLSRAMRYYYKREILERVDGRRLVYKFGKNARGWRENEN
The assay is described as follows: DAPPL (digital affinity profiling via proximity ligation, sequencing); 10 mM Tris-HCl pH 7.5, 50 mM NaCl, 1 mM DTT, 4% glycerol, room temperature, 30 min; GST-TFs on glutathione beads, 16-mer random dsDNA library, 0.1% formaldehyde crosslink after washing; high values mean tight binding. To be noted: protein: recombinant; tags: N-terminal GST; dsDNA, one strand shown. In a few lines:
(§1)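 Human transcription factors fused to GST were expressed in yeast, captured on glutathione beads, given DNA barcodes and pooled with a GST-only negative control. Pools were incubated with 200 nmole of a 16-mer random double-stranded DNA library in Tris/NaCl/DTT/glycerol buffer at room temperature for 30 min. They were then washed, crosslinked with 0.1% formaldehyde, proximity-ligated (BsaI/T4 ligase, 1 h, 37 °C), PCR-amplified and sequenced on an Illumina NextSeq500. Binding signal is each 6-mer's read frequency for a factor divided by its frequency for the GST control.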
SPIB, sequence (Q01892 whole entry): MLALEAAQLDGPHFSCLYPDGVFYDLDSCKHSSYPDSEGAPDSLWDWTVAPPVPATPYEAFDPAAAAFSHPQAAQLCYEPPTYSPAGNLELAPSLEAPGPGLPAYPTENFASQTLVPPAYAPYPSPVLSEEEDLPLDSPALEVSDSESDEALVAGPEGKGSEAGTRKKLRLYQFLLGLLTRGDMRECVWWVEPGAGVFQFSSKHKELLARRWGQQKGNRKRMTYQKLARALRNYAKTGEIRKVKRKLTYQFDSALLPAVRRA
AACTAC: the binding signal is 1.43 fold enrichment (6-mer frequency, TF over GST control).

For ACTTTC, the binding signal is 1.59 fold enrichment (6-mer frequency, TF over GST control).

Consider CATTTA, for which the binding signal was 1.32 fold enrichment (6-mer frequency, TF over GST control).

For GCTCTC, the binding signal is 1.34 fold enrichment (6-mer frequency, TF over GST control).

For GCTTTA, the binding signal is 1.09 fold enrichment (6-mer frequency, TF over GST control).

Consider CCTGAT, for which the binding signal was 1.45 fold enrichment (6-mer frequency, TF over GST control).

As for ATTCCT, the binding signal is 1.34 fold enrichment (6-mer frequency, TF over GST control).

AGTGCT: the binding signal was 1.4 fold enrichment (6-mer frequency, TF over GST control).

Take AGCAAT: the binding signal is 1.1 fold enrichment (6-mer frequency, TF over GST control).

Consider TTTTTC, for which the binding signal was 1.23 fold enrichment (6-mer frequency, TF over GST control).

For the sequence ATGCTA, the binding signal is 1.28 fold enrichment (6-mer frequency, TF over GST control).

Take CAAGAT: the binding signal was 1.04 fold enrichment (6-mer frequency, TF over GST control).

Take CTTTAT: the binding signal is 1.34 fold enrichment (6-mer frequency, TF over GST control).

Take TCTAAT: the binding signal was 1.26 fold enrichment (6-mer frequency, TF over GST control).

With AGCTTA, the binding signal is 1.1 fold enrichment (6-mer frequency, TF over GST control).

With TTGAAT, the binding signal is 1.11 fold enrichment (6-mer frequency, TF over GST control).

With CAATAT, the binding signal is 1.24 fold enrichment (6-mer frequency, TF over GST control).

Take TTAAAC: the binding signal was 1.26 fold enrichment (6-mer frequency, TF over GST control).

Take AATTCG: the binding signal was 1.23 fold enrichment (6-mer frequency, TF over GST control).

As for TGACCC, the binding signal was 1.51 fold enrichment (6-mer frequency, TF over GST control).

The target of the next assay is SPI1 (Homo sapiens, UniProt P17947 1-270). The assay is described as above. To be noted: protein: recombinant; tags: N-terminal GST; dsDNA, one strand shown. In outline: as §1
Consider ACCTAA, for which the binding signal was 1.2 fold enrichment (6-mer frequency, TF over GST control).

On to CTACAC, for which the binding signal is 1.21 fold enrichment (6-mer frequency, TF over GST control).

On to TATCCA, for which the binding signal was 1.27 fold enrichment (6-mer frequency, TF over GST control).

With GATTAC, the binding signal is 1.09 fold enrichment (6-mer frequency, TF over GST control).

With GACTTC, the binding signal was 3.04 fold enrichment (6-mer frequency, TF over GST control).

Take TATAAA: the binding signal was 1.26 fold enrichment (6-mer frequency, TF over GST control).

In the case of CACGAT, the binding signal is 1.27 fold enrichment (6-mer frequency, TF over GST control).

In the case of TTATGA, the binding signal was 1.15 fold enrichment (6-mer frequency, TF over GST control).

TAGCTT: the binding signal was 1.25 fold enrichment (6-mer frequency, TF over GST control).

On to TATTCA, for which the binding signal is 1.29 fold enrichment (6-mer frequency, TF over GST control).

On to ACCTCT, for which the binding signal is 1.29 fold enrichment (6-mer frequency, TF over GST control).

On to TCCCCC, for which the binding signal was 1.46 fold enrichment (6-mer frequency, TF over GST control).

TCGACA: the binding signal is 1.28 fold enrichment (6-mer frequency, TF over GST control).

Take AGTATT: the binding signal was 1.1 fold enrichment (6-mer frequency, TF over GST control).

Take ATGTTA: the binding signal was 1.13 fold enrichment (6-mer frequency, TF over GST control).

Take CATTTG: the binding signal is 1.29 fold enrichment (6-mer frequency, TF over GST control).

Consider GCACTT, for which the binding signal was 2.23 fold enrichment (6-mer frequency, TF over GST control).

TCACTC: the binding signal is 1.21 fold enrichment (6-mer frequency, TF over GST control).

CCCGCT: the binding signal was 1.37 fold enrichment (6-mer frequency, TF over GST control).

Regarding ATTAAT, the binding signal was 1.21 fold enrichment (6-mer frequency, TF over GST control).

For the sequence AACTAC, the binding signal is 1.47 fold enrichment (6-mer frequency, TF over GST control).

For the sequence ACTTTC, the binding signal was 1.66 fold enrichment (6-mer frequency, TF over GST control).

For the sequence CATTTA, the binding signal was 1.26 fold enrichment (6-mer frequency, TF over GST control).

For GCTCTC, the binding signal is 1.35 fold enrichment (6-mer frequency, TF over GST control).

Regarding GCTTTA, the binding signal was 1.16 fold enrichment (6-mer frequency, TF over GST control).

Regarding CCTGAT, the binding signal was 1.5 fold enrichment (6-mer frequency, TF over GST control).

Regarding ATTCCT, the binding signal was 1.46 fold enrichment (6-mer frequency, TF over GST control).

Turning to AGTGCT, the binding signal was 1.91 fold enrichment (6-mer frequency, TF over GST control).

As to AGCAAT, the binding signal was 1.1 fold enrichment (6-mer frequency, TF over GST control).

In the case of TTTTTC, the binding signal was 1.33 fold enrichment (6-mer frequency, TF over GST control).

ATGCTA: the binding signal was 1.22 fold enrichment (6-mer frequency, TF over GST control).

In the case of CAAGAT, the binding signal is 1.01 fold enrichment (6-mer frequency, TF over GST control).

For the sequence CTTTAT, the binding signal is 1.25 fold enrichment (6-mer frequency, TF over GST control).

In the case of TCTAAT, the binding signal is 1.19 fold enrichment (6-mer frequency, TF over GST control).

On to AGCTTA, for which the binding signal is 1.14 fold enrichment (6-mer frequency, TF over GST control).

TTGAAT: the binding signal was 1.12 fold enrichment (6-mer frequency, TF over GST control).

Consider CAATAT, for which the binding signal was 1.23 fold enrichment (6-mer frequency, TF over GST control).

In the case of TTAAAC, the binding signal is 1.24 fold enrichment (6-mer frequency, TF over GST control).

With AATTCG, the binding signal is 1.13 fold enrichment (6-mer frequency, TF over GST control).

Turning to TGACCC, the binding signal is 1.26 fold enrichment (6-mer frequency, TF over GST control).

In the next assay the target is SPIB (Homo sapiens, UniProt Q01892 1-262). Described as above. Conditions: protein: recombinant; tags: N-terminal GST; dsDNA, one strand shown. In outline:
as §1
On to ACCTAA, for which the binding signal was 1.19 fold enrichment (6-mer frequency, TF over GST control).

Turning to CTACAC, the binding signal was 1.33 fold enrichment (6-mer frequency, TF over GST control).

Consider TATCCA, for which the binding signal was 1.36 fold enrichment (6-mer frequency, TF over GST control).

As for GATTAC, the binding signal was 1.15 fold enrichment (6-mer frequency, TF over GST control).

On to GACTTC, for which the binding signal is 2.51 fold enrichment (6-mer frequency, TF over GST control).

For TATAAA, the binding signal was 1.3 fold enrichment (6-mer frequency, TF over GST control).

Turning to CACGAT, the binding signal is 1.32 fold enrichment (6-mer frequency, TF over GST control).

Turning to TTATGA, the binding signal is 1.14 fold enrichment (6-mer frequency, TF over GST control).

For TAGCTT, the binding signal is 1.29 fold enrichment (6-mer frequency, TF over GST control).

Take TATTCA: the binding signal was 1.27 fold enrichment (6-mer frequency, TF over GST control).

Take ACCTCT: the binding signal was 1.24 fold enrichment (6-mer frequency, TF over GST control).

With TCCCCC, the binding signal is 1.53 fold enrichment (6-mer frequency, TF over GST control).

For the sequence TCGACA, the binding signal is 1.25 fold enrichment (6-mer frequency, TF over GST control).

AGTATT: the binding signal was 1.17 fold enrichment (6-mer frequency, TF over GST control).

On to ATGTTA, for which the binding signal is 1.17 fold enrichment (6-mer frequency, TF over GST control).

As for CATTTG, the binding signal is 1.28 fold enrichment (6-mer frequency, TF over GST control).

Take GCACTT: the binding signal was 1.7 fold enrichment (6-mer frequency, TF over GST control).

For TCACTC, the binding signal was 1.26 fold enrichment (6-mer frequency, TF over GST control).

As for CCCGCT, the binding signal is 1.35 fold enrichment (6-mer frequency, TF over GST control).

Regarding ATTAAT, the binding signal is 1.24 fold enrichment (6-mer frequency, TF over GST control).

In the case of AACTAC, the binding signal is 1.47 fold enrichment (6-mer frequency, TF over GST control).

With ACTTTC, the binding signal was 1.7 fold enrichment (6-mer frequency, TF over GST control).

Turning to CATTTA, the binding signal is 1.18 fold enrichment (6-mer frequency, TF over GST control).

Turning to GCTCTC, the binding signal is 1.29 fold enrichment (6-mer frequency, TF over GST control).

Consider GCTTTA, for which the binding signal was 1.09 fold enrichment (6-mer frequency, TF over GST control).

In the case of CCTGAT, the binding signal was 1.6 fold enrichment (6-mer frequency, TF over GST control).

Turning to ATTCCT, the binding signal was 1.43 fold enrichment (6-mer frequency, TF over GST control).

Regarding AGTGCT, the binding signal was 1.53 fold enrichment (6-mer frequency, TF over GST control).

For AGCAAT, the binding signal is 1.18 fold enrichment (6-mer frequency, TF over GST control).

For TTTTTC, the binding signal was 1.14 fold enrichment (6-mer frequency, TF over GST control).

With ATGCTA, the binding signal is 1.21 fold enrichment (6-mer frequency, TF over GST control).

For the sequence CAAGAT, the binding signal is 1.01 fold enrichment (6-mer frequency, TF over GST control).

As to CTTTAT, the binding signal is 1.19 fold enrichment (6-mer frequency, TF over GST control).

As to TCTAAT, the binding signal is 1.16 fold enrichment (6-mer frequency, TF over GST control).

On to AGCTTA, for which the binding signal was 1.21 fold enrichment (6-mer frequency, TF over GST control).

With TTGAAT, the binding signal is 1.03 fold enrichment (6-mer frequency, TF over GST control).

As for CAATAT, the binding signal is 1.23 fold enrichment (6-mer frequency, TF over GST control).

As for TTAAAC, the binding signal was 1.26 fold enrichment (6-mer frequency, TF over GST control).

As to AATTCG, the binding signal was 1.38 fold enrichment (6-mer frequency, TF over GST control).

As to TGACCC, the binding signal is 1.3 fold enrichment (6-mer frequency, TF over GST control).

Values taken from PMC7862700, “An all-to-all approach to the identification of sequence-specific readers for epigenetic DNA modifications on cytosine”.
